# Bioassay records as filed in PubChem.
# Compounds with a hit are over-represented: about 1.3% of the library has one in this group of screens.
# VACV mCherry inh: inhibitors of vaccinia virus infection (mCherry reporter signal); Vaccinia virus mCherry reporter infection, fluorescence; Potency, µM (highest dose often 36.5 µM), for the others: top-dose activity change, negative = inhibition, usual class: inhibitors; 310,000 tested, 0.63% active; AID 720579; calls by dose curve; tested in A549 cells; also: % is scaled to controls: 0 for no effect and ±100 for the full control effect; nearly all actives have a fitted effect of over 35% in size
# AmpC detergent: AmpC beta-lactamase inhibition with detergent present; AmpC hydrolysis of nitrocefin, absorbance 480 nm, 0.01% Triton; Potency, µM (titrated, usually from 114 µM), inactives show at the highest dose activity change, negative = inhibition, usual class: inhibitors; 370,000 tested, 0.041% active; AID 485294;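 also: 0% = no-compound wells and -100% = no-enzyme wells; nearly all actives have a fitted effect of over 25% in size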
# Target sequence (P00811 whole entry, looked up): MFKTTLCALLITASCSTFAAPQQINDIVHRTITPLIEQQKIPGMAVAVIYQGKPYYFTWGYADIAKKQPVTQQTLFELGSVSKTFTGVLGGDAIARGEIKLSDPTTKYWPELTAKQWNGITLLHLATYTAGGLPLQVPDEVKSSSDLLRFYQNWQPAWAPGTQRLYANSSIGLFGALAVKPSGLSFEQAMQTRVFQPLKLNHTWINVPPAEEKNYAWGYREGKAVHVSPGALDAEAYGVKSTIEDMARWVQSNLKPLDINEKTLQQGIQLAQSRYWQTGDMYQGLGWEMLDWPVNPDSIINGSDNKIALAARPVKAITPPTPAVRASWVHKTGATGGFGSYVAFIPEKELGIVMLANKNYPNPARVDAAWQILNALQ
#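 20 mM phosphate pH 7.0 + 0.01% (detergent screen) or 0.0001% Triton X-100; 5.3 nM AmpC reagent; cpd preinc 15 min RT; nitrocefin (800 uM stock) to start; A480 q20 s × 4 min; Activity was normalised to no-enzyme and no-compound control wells.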
# AmpC inh no detg: inhibitors of E. coli AmpC beta-lactamase without detergent; P00811; AmpC nitrocefin hydrolysis, absorbance 480 nm, 0.0001% Triton; Potency, µM (doses to about 57.1 µM), inactives show top-dose activity change, negative = inhibition, usual class: inhibitors; 330,000 tested, 0.52% active; AID 485341;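 also: plate controls were no compound for no effect and no enzyme for full effect; nearly all actives have a fitted effect of over 20% in size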
#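 20 mM phosphate pH 7.0 + 0.01% (detergent screen) or 0.0001% Triton X-100; 5.3 nM AmpC reagent; cpd preinc 15 min RT; nitrocefin (800 uM stock) to start; A480 q20 s × 4 min; Activity was normalised to no-enzyme and no-compound control wells.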
# SARS PLP yeast: blocks SARS-CoV papain-like protease in a yeast assay. S. cerevisiae expressing SARS-CoV PLpro, growth rescue. Potency, µM (highest dose often 32.9 µM), for inactives: top-dose activity, positive = growth rescue, most hits filed as activators. 330,000 tested, 0.19% active. AID 485353; calls by dose curve; also: 0% is about no effect; nearly all actives have a fitted effect of over 55% in size
# VACV Venus inh: vaccinia inhibition (Venus reporter) | Potency, µM (series often up to 36.5 µM), for the others: at the top dose activity change, negative = inhibition, most hits filed as inhibitors | 330,000 tested, 0.46% active | Vaccinia virus Venus reporter expression, fluorescence; calls by dose curve; tested in A549 cells; also: % is scaled to controls: 0 for no effect and ±100 for the full control effect; nearly all actives have a fitted effect of over 30% in size
# Starred values were filed as active, the others as inactive; i = inactive; ? = inconclusive; / = no result given; [ ] = dose if it differs, or a comment. Unless noted, calls follow the shape of the dose curve; as a rule, active = well fitted curve in the direction sought with a large enough effect; inconclusive = small, poorly fitted or top-dose-only effect, or another doubt; inactive = no such curve, though single readings can be large; an effect the other way counts as inactive or inconclusive. Potency is read from the fitted curve at half-maximal effect.
SMILES,VACV mCherry inh,AmpC detergent,AmpC inh no detg,SARS PLP yeast,VACV Venus inh
CC(=O)c1ccc(C(=O)N2CCCC(c3nc(SCc4ccccn4)ncc3C)C2)cc1 (configuration not stated),-29%,/,/,/,-20%
Cc1cc(=O)n2nc(N3CCC(C(=O)NCc4ccccc4F)CC3)sc2n1,-14%,-8%,-3%,11µM*,-3%
CC1(C)S[C@@H]2[C@H](NC(=O)COc3ccccc3)C(=O)N2C1C(=O)OCc1cc2ccccc2n1S(=O)(=O)c1ccccc1 (some centres not stated),/,?,8.9µM*,7%,/
COc1ccc2c(c1)/C(=C/c1cnc[nH]1)C(=O)N2,3.5µM*,?,-29%,-16%,7.1µM*
O=C(NCCN1CCN(c2ccccc2)CC1)C1(S(=O)(=O)c2ccc(Cl)cc2)CC1,?,-9%,131%,10%,-22%
CCCCCCCCCCOC(=O)Cn1c(COc2ccccc2)[n+](C)c2ccccc21,?,0%,100%,-8%,11µM*
COc1ccc(OC)c(CN2CCOc3ccc(CN4CCC(O)(c5cccnc5)CC4)cc3C2)c1,-14%,/,/,/,4%
CCN(C(=O)CCN1C(=O)/C(=C/c2ccccc2)SC1=S)C1CCS(=O)(=O)C1 (configuration not stated),?,0%,163%,-2%,?
O=C1Nc2ccccc2/C1=C/c1cnc[nH]1,/,?,-13%,-13%,/
OC(CNCCC1C=Nc2ccccc21)Cn1c2ccc(Cl)cc2c2cc(Cl)ccc21 (configuration not stated),20µM*,1%,3%,-41%,?
CCNc1nc(C#N)nc(N2CCOCC2)n1,26%,/,/,/,-4%
Cc1cc(NC(=O)CSc2nc(CC(C)(C)C)nc3c2c(=O)n(C)c(=O)n3C)no1,8%,-13%,40µM*,6%,-8%
CS(=O)(=O)Nc1cc(C(=O)N2CCNC(=O)C2)c2c(c1)ncn2CCc1ccccc1,i,/,/,/,0%
CCc1nc(SCC(=O)NCc2ccc(F)cc2)c2c(=O)n(C)c(=O)n(C)c2n1,10%,?,2.5µM*,?,2%
COCC1CCCN(Cc2ccc3c(c2)CN(C(=O)c2ccc(-c4ccc(C)o4)cc2)CCO3)C1 (configuration not stated),-12%,/,/,/,-10%
Cc1cnc(SCc2ccccn2)nc1C1CCCN(C(=O)c2cccc(-c3cccc(F)c3)c2)C1 (configuration not stated),10µM*,/,/,/,?
O=C(CCN1C(=O)/C(=C\c2ccccc2F)SC1=S)N1CCOCC1,?,/,/,/,13µM*
CC(C)CSc1nnc(CNC(=O)c2ccccn2)n1C,i,/,/,/,-16%
Cc1ccc(NC(=S)NC(=O)C2CCCC2)cc1C,-8%,0%,3.2µM*,-2%,-13%
O=C1c2c(O)cccc2C(C2OC(CO)[C@@H](O)[C@H](O)[C@H]2O)c2cc(CO)cc(O)c21 (some centres not stated),i,8%,143%,4%,8%
O=C(Nc1ccc(Cl)c(Cl)c1)Nc1ccc(N2CCCC2)c(S(=O)(=O)Nc2ccccc2Cl)c1,13µM*,-12%,-57%,2%,11µM*
CCC(O)(c1ccc(OC)cc1)C(CN1CCOCC1)c1ccccc1 (configuration not stated),/,1%,135%,-3%,/
O=C(c1ccc(Cl)cc1)C(CN1CCCC1)c1ccccc1 (configuration not stated),/,-11%,24%,-20%,/
CCCCOc1ccc(C(O)C(CN2CCCCC2)c2ccccc2)cc1 (configuration not stated),-10%,-12%,18%,1%,-9%
CN(C(=O)CCN1C(=O)/C(=C/c2ccc(F)cc2)SC1=S)C1CCS(=O)(=O)C1 (configuration not stated),?,/,/,/,11µM*
SMILES,VACV mCherry inh,AmpC detergent,AmpC inh no detg,SARS PLP yeast,VACV Venus inh
Clc1ccc(/C=N/Nc2nc(Cl)nc3ccccc23)cc1,/,9%,18µM*,-9%,/
CCOC(=O)N1CCN(c2ncnc3nc[nH]c23)CC1,?,?,45µM*,0%,-22%
Cc1cccc(S(=O)(=O)Nc2cccc(-c3ccc(N4CCCCC4)nn3)c2)c1,i,2%,/,/,-11%
COc1ccc(S(=O)(=O)N(C)C2CCN(C)CC2)cc1,i,?,10µM*,15%,5%
Cc1ccc2c(c1)cc(CN(C)Cc1nc(C)cs1)c(=O)n2C,-13%,/,/,/,-11%
O=C(O)c1cc(O)c2c(c1)[C@@H]([C@H]1c3cc(C(=O)O)cc(O)c3C(=O)c3c(O[C@@H]4O[C@H](CO)[C@@H](O)[C@H](O)[C@H]4O)cccc31)c1cccc(OC3O[C@H](CO)[C@@H](O)[C@H](O)[C@H]3O)c1C2=O (some centres not stated),i,?,1.4µM*,/,-19%
CCOc1ccc(C(=O)C(CCC(CN(C)C)C(=O)c2ccc(OCC)cc2)CN(C)C)cc1 (configuration not stated),/,0%,185%,-25%,/
CC(C)(C)N(NC(=O)Nc1ccc(Cl)c(Cl)c1)C(=O)c1ccccc1,-25%[1.46 µM],-1%,-50%,0%,13µM*
CN(C)CC(CCC(CN(C)C)C(=O)c1ccccc1)C(=O)c1ccccc1 (configuration not stated),?,1%,16%,-3%,11µM*
CCN(CC)S(=O)(=O)c1ccc(N2CCCCC2)c(NC(=O)/C(C#N)=C/c2ccc(OC)cc2)c1,-16%,-2%,4µM*,7%,-4%
COc1ccc(C2=C/C(=C\c3ccc(OC(C)=O)cc3)C(=O)O2)cc1,-5%,-5%,-28%,4%,-16%
c1ccc(C(CN2CCOCC2)c2ccccc2)cc1,/,-17%,10%,2%,/
Cc1ccccc1-c1nc(SCC(=O)NCc2ccc(F)cc2)c2c(=O)n(C)c(=O)n(C)c2n1,-9%,-6%,/,/,-12%
O=CC(Br)P(=O)(N1CCOCC1)N1CCOCC1 (configuration not stated),/,56µM*,-50%,0%,/
CS(=O)(=O)c1ccc(/C=C2\C=Cc3ccccc32)cc1,2%,/,/,/,-9%
O=C(CCl)N(c1ccccc1)C1CCS(=O)(=O)C1 (configuration not stated),10µM*,?,-23%,-14%,11µM*
Cc1cccc(NC(=O)c2c(F)c(F)c(F)c(F)c2F)c1,-4%,4%,-14%,-10%,-9%
CC1(C(=O)Nc2cccc(Oc3ccccc3)c2)CCN1C1Cc2ccccc2C1 (configuration not stated),i,/,/,/,-8%
COc1cc(=O)n2c(c1C(=O)N1CCc3ccccc3C1)CCN(Cc1ccc(CO)o1)CC2,-12%,/,/,/,-11%
COc1ccc(C(=O)C(CN2CCOCC2)c2ccccc2)cc1 (configuration not stated),10µM*,?,2%,-36%,10µM*
CCCCOC(=O)Cn1c(=O)n(CC(=O)OCCCC)c2ccccc21,/,?,18%,6%,-1%
O=C(c1ccccc1)C(CCC(CN1CCOCC1)C(=O)c1ccccc1)CN1CCOCC1 (configuration not stated),/,-12%,76%,-20%,7.9µM*
